LANA-H2B inh = blocks KSHV LANA binding to histone H2A/H2B; inhibition, % (no concentration beside the values); 320,000 tested, 0.6% active; cell-free LANA-H2A/H2B peptide, fluorescence polarization; Q9QR71; in the data active means inhibition mostly above about 10%, no sharp cut-off; inactive means mostly below about 6.7%
Target sequence (Q9QR71 whole entry, looked up): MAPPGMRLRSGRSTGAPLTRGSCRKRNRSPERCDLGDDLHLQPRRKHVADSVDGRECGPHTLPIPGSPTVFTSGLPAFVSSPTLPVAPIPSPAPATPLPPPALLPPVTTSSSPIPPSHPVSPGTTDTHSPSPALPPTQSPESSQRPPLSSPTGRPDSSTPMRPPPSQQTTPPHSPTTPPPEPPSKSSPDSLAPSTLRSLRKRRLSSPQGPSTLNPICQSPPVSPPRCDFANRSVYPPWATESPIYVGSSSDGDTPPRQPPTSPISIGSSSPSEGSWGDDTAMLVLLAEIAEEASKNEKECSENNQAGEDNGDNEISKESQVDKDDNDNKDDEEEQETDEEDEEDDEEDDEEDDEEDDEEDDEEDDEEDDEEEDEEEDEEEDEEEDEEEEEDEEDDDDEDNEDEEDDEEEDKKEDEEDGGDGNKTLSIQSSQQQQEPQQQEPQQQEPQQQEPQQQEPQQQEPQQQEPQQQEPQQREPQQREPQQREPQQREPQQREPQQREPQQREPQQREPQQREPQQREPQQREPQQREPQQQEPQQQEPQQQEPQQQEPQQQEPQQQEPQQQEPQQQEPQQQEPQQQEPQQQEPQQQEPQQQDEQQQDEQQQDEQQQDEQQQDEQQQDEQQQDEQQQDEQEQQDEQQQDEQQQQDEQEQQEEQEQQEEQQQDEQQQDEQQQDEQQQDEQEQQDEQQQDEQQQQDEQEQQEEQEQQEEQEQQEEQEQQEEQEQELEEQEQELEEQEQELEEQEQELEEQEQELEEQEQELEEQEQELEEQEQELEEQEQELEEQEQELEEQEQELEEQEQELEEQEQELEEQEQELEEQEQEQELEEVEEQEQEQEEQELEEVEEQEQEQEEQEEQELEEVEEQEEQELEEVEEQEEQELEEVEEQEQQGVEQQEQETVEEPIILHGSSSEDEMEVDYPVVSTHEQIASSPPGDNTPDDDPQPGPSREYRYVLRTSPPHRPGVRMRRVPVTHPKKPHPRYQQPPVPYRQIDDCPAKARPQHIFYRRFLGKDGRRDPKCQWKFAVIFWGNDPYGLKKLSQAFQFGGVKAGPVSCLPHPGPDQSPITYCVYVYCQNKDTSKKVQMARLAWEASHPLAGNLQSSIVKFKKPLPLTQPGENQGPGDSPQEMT
Rtt109 HAT inh = C. albicans Rtt109 histone acetyltransferase inhibition; Q5AAJ8; purified Rtt109/Vps75, ThioGlo CoA-SH fluorescence, 4 h; inhibition, % at 34.9 µM; 330,000 tested, 0.16% active; AID 540336;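 active means inhibition of at least 50% in every replicate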
NOD2 RIPK2 PPI = inhibitors of human NOD2-RIPK2 interaction; CHO BLA complementation NOD2-RIPK2, CCF4 ratio; inhibition, % at 4.98 µM; 360,000 tested, 0.38% active; AID 624267; in the data active means inhibition above about 21%
TLR4-MyD88 BLA = TLR4-MyD88 interaction inhibition in cells; O00206+Q99836; HeLa CL3-4 TLR4/MyD88 BLA complementation, FRET ratio; inhibition, % at 8.4 µM; 200,000 tested, 0.18% active; in the data active means inhibition above about 25%
m5-HT2A agonist = mouse HTR2A agonism via beta-arrestin recruitment. P35363. AID 624169. activation, % at 7.6 µM. CHO-K1 mHTR2A beta-arrestin complementation, luminescence; percent of 30 µM serotonin response. 360,000 tested, 0.66% active;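 active means activation above a run cutoff, the mean activation of all tested compounds plus 3 SD, cut at about 14% in these data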
TLR9-MyD88 inh = TLR9-MyD88 interaction inhibition; Q9NR96+Q99836; CHO BLA complementation TLR9-MyD88, CCF4 FRET ratio; inhibition, % at 4.98 µM; 340,000 tested, 0.21% active;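 active means inhibition above the mean over all tested compounds plus 3 SD, cut at about 21% in these data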
A number is an active result; . = inactive; / = no result shown; + = active, no number; ! = a repeat was not active. Shown are actives, neighbours in structure and some others; about 1.8% of the full set was active somewhere.

SMILES	LANA-H2B inh	Rtt109 HAT inh	NOD2 RIPK2 PPI	TLR4-MyD88 BLA	m5-HT2A agonist	TLR9-MyD88 inh
O=C(Cn1cc(C=C2C(=O)NC(=O)NC2=O)c2ccccc21)NCC1CCCO1 (stereo not given)	17.5	.	.	/	.	.
CSc1ccc(CNC(C)C(O)c2ccccc2)cc1 (stereo not given)	.	.	.	.	.	.
CN(C)N=O	48.8	.	.	/	.	.
Cc1cc(/C=C2\C(=O)NC(=O)N(c3ccc(Cl)cc3)C2=O)c(C)n1-c1sc2c(c1C#N)CCCC2	.	.	.	.	.	.
CS(=O)(=O)c1ccc(C2=C(CNC(=O)c3cccnc3)[C@H]3CC[C@@H](C2)N3Cc2ccccc2)cc1	/	/	.	/	.	.
CC[C@@H](CO)NC(=O)[C@@H]1C=C2c3cccc4c3c(cn4C)C[C@H]2N(C)C1	.	.	.	.	/	.
C[C@]12CC[C@@H]3c4ccc(O)c(O)c4CC[C@H]3[C@@H]1CC[C@@H]2O	.	131.8	.	/	.	.
Cc1ccc(C[n+]2c(-c3ccc(C)cc3)cc(-c3ccc(C)cc3)cc2-c2ccc(C)cc2)cc1	.	.	.	/	16.9	.
c1cc2c(cc1N1CCOCC1)CNCc1cnnn1-2	/	/	.	/	.	/
O=C1NC(=O)C(Sc2ccccc2[N+](=O)[O-])C(=O)N1	.	86.1	.	/	.	.
CN1C(=O)C(C2CCCCC2)C(=O)N(C)C1=O	/	.	.	/	.	.
Cc1cc(C(=O)OCC(=O)Nc2cccc(F)c2)c(C)n1C1CC1	+	.	.	/	.	.
O=C(O)Cn1cc(C=C2C(=O)NC(=O)NC2=O)c2ccccc21	.	.	.	/	.	.
CC(C)CC12CN3CCN(CC(C3)C1O)C2 (stereo not given)	0.7	.	.	.	.	.
CCN(CC)N=O	.	.	.	/	.	.
CC(C)C[C@H]1C(=O)N2CCC[C@H]2[C@]2(O)O[C@](NC(=O)[C@@H]3C=C4c5cccc6[nH]cc(c56)C[C@H]4N(C)C3)(C(C)C)C(=O)N12	.	.	.	/	48.9	.
CC1(O)CCN2C(=O)CCc3cccc1c32 (stereo not given)	11.8	.	.	/	.	.
O=C(Nc1ccc(F)cc1)c1c(O)c2c(n(Cc3ccccc3)c1=O)CCCC2	.	50.2	.	.	.	.
Cn1cc(C(=O)OCC(=O)Nc2ccccc2Cl)c2ccccc21	/	.	.	/	.	.
Cn1cc(C(=O)OCC(=O)Nc2ccccc2)c2ccccc21	89.8	.	.	/	.	.
CN1C(=O)N(C)C(=O)C2(Cc3cc(NC(=O)c4ccccc4)ccc3N3CCCC32)C1=O (stereo not given)	.	.	.	/	.	.
N#Cc1c(/N=C/c2c(O)n(Cc3ccco3)c(=O)[nH]c2=O)sc2c1CCCC2	.	.	.	.	18.5	.
O=c1[nH]c(=O)n(Cc2ccco2)c(O)c1/C=N/N1CCCCCC1	.	.	.	.	.	.
CCCNC(=O)N1[C@H]2CC[C@@H]1C(C(=O)OC)=C(c1ccccc1)C2	.	.	.	/	.	.
Cc1sc(-n2c(C)cc(C=C3C(=O)NC(=O)NC3=O)c2C)c(C#N)c1C	16.6	/	/	.	/	/
SMILES	LANA-H2B inh	Rtt109 HAT inh	NOD2 RIPK2 PPI	TLR4-MyD88 BLA	m5-HT2A agonist	TLR9-MyD88 inh
CCCCCCCCc1ccc(O)cc1	/	.	.	/	.	.
CC1(C)C(C(=O)N2CCN(c3ccc(Cl)cc3)CC2)C1(C)C	.	.	.	/	.	.
COc1ccc(CC2C(=O)N(c3ccccc3)C(=O)N(c3ccccc3)C2=O)c(OC)c1	13.4	.	.	.	.	.
COC(=O)C1CN(C#N)N(c2ccc(Cl)cc2)C12c1ccccc1-c1ccccc12 (stereo not given)	.	.	57.8	.	.	.
COc1ccc(CCn2c(O)c(C=Nc3ccc(F)cc3)c(=O)[nH]c2=O)cc1OC	14.6	/	.	/	.	/
COC1C(O)C(C)OC(OC2CCC3(C)C(CCC4C3C(O)CC3(C)C(C5=CC(=O)OC5)CCC43O)C2)C1O (stereo not given)	/	.	.	/	.	.
COC(=O)C(O)(c1ccc(N(C)C(=O)c2cccs2)cc1)C(F)(F)F (stereo not given)	.	.	.	.	.	.
O=C(C1CCCN(S(=O)(=O)c2cccc3nsnc23)C1)N1CCC2(CC1)OCCO2 (stereo not given)	45.2	/	/	.	/	/
CCCC(=O)OCC[N+](C)(C)C	19.8	.	.	.	.	.
O=[N+]([O-])c1ccccc1Cl	.	.	.	/	.	.
CCN1C(=O)NC(=O)/C(=C\c2cn(CC(=O)N3CCCCC3C)c3ccccc23)C1=O (stereo not given)	33.3	.	.	/	.	.
COC(=O)C1=C(C)NC(C)=C(C(=O)OC)C1c1ccccc1[N+](=O)[O-]	.	133.8!	.	.	.	.
C=C(C)[C@@H]1[C@H]2OC(=O)[C@H]1[C@]1(O)C[C@H]3O[C@]34C(=O)O[C@H]2[C@]14C	/	.	.	/	.	.
COC(=O)C1=C(c2ccc(S(C)(=O)=O)cc2)C[C@@H]2CC[C@H]1N2C(=O)NCCS(C)=O (stereo not given in full)	.	.	.	/	.	.
C[C@H]1CC[C@H]2NCCN[C@H]2C1	.	56.0	.	/	.	.
O=C1NC(=S)NC(=O)C1C1CCCCC1	15.2	.	.	/	.	.
C=CCn1c(O)c(C(C)=NCCCn2ccnc2)c(=O)[nH]c1=O	.	.	.	/	.	.
CC(=O)OC(C)(C)/C=C/C(=O)[C@](C)(O)C1[C@H](O)C[C@@]2(C)C3CC=C4C(C[C@H](O)C(=O)C4(C)C)[C@]3(C)C(=O)C[C@]12C (stereo not given in full)	.	.	.	/	16.4	.
COc1ccc(CC2C(=O)NC(=O)N(c3ccccc3)C2=O)c(OC)c1 (stereo not given)	.	.	.	.	.	.
COC(=O)C1=C(c2ccc(F)cc2OCc2ccccc2)C[C@@H]2CC[C@H]1N2C(=O)NC1Cc2ccccc2C1	.	.	.	/	.	.
O=c1c2ccccc2nc(/C=C/c2ccc3c(c2)OCO3)n1-c1ccccc1	11.2	.	.	.	.	.
CCC1(c2ccccc2)C(=O)NC(=S)NC1=O	/	.	.	/	.	.
C[N+](C)(C)CCc1ccc(O)cc1	10.8	.	.	.	.	.
NNc1n[nH]c(=S)n1N	.	138.6	.	/	.	.
COc1ccc2c3c1O[C@H]1C(=O)CC[C@H]4[C@@H](C2)N(C)CC[C@]314	/	.	.	/	.	.
CCN(CC)c1ccc(N=Cc2c(O)n(CCc3ccc(OC)c(OC)c3)c(=O)[nH]c2=O)cc1	.	.	.	.	.	.
CC12CC(=O)C3C(CCC4CC=CCC43C)C1CCC2=O (stereo not given)	/	.	.	/	.	.
CN1C(=O)C(=Cc2cn(CC(=O)N3CCCC3)c3ccccc23)C(=O)N(C)C1=O	.	.	.	/	.	.

Screening results deposited in PubChem by several laboratories.
